A3A deaminase: APOBEC3A ssDNA deaminase inhibitors, primary screen, selectivity assay for APOBEC3G inhibitor project, biochemical, FAM/TAMRA oligo cleavage fluorescence | inhibition, % at 20 µM | actives 0.41% (n = 330,000) | recombinant A3A, FAM/TAMRA ssDNA deamination fluorescence;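 active means at least 40% inhibition at 20 µM here, with at most 30% in a related deaminase screen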
NALP1 yeast inh: NALP1 inflammasome inhibitors in reconstituted yeast, colorimetric, S. cerevisiae, triplicate retest. inhibition, % at 10 µM. actives 0.61% (n = 280,000). S. cerevisiae NALP1/ASC/caspase-1 growth, X-gal OD620, 72 h; in the data active means inhibition mostly above about 24%, no sharp cut-off; inactive means mostly below about 32%
Fh CTSL1 inh: Fasciola hepatica cathepsin L1 inhibitors, primary screen, counter-screen for PFM18AAP inhibitor project, biochemical, QFRET, fluorogenic peptide substrate; recombinant F. hepatica cathepsin L1, Z-Leu-Arg-MCA fluorescence; inhibition, % at 5.96 µM; actives 0.49% (n = 300,000);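 active means inhibition above the mean of all tested compounds plus 3 SD, set per screening campaign, cut at about 17% in these data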
A3G deaminase: APOBEC3G DNA deaminase inhibitors, primary screen, biochemical, fluorescence, single-stranded DNA substrate, uHTS | recombinant A3G, ssDNA deamination FAM/TAMRA fluorescence | actives 0.28% (n = 330,000) | DNA dC->dU-editing enzyme APOBEC-3G (Homo sapiens), Q9HC16 | AID 493012, 2011 | inhibition, % at 20 µM;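 active means inhibition of at least 40% at 20 µM, with no more than 30% in the related APOBEC3A deaminase screen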
HGIII-sPLA2 inh: human group III sPLA2 inhibitors, primary screen, biochemical, QFRET, BODIPY PC-A2 liposome substrate; Group 3 secretory phospholipase A2 (Homo sapiens), Q9NZ20; QFRET BODIPY PC-A2 liposome hydrolysis, fluorescence; inhibition, % at 12.2 µM; actives 0.56% (n = 370,000); AID 743126, 2013;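 active means inhibition above mean plus 3 SD of compounds lying within the high and low control bounds, cut at about 19% in these data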
Target sequence (Q9NZ20 whole entry, looked up): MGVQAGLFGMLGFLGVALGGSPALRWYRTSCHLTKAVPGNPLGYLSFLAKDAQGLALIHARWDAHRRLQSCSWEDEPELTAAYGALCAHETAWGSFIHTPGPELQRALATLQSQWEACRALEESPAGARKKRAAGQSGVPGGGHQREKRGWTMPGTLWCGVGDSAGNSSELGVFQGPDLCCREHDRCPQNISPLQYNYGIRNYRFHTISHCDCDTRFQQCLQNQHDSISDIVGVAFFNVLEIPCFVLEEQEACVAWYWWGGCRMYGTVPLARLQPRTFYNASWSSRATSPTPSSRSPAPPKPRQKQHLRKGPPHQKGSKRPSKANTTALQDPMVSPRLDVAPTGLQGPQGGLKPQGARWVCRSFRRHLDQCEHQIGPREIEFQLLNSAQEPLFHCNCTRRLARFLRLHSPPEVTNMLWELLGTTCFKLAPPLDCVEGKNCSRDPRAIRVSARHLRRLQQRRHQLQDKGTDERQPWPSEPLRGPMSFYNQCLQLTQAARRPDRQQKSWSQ
A3A conf: APOBEC3A deaminase inhibitors, retest, confirmation, selectivity assay for APOBEC3G inhibitor project, biochemical, single concentration, fluorescence readout | inhibition, % at 20 µM | shares compounds with A3A deaminase | actives 63% (n = 1,400) | recombinant A3A, ssDNA deaminase UDG fluorescence assay;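 active means inhibition reaching a set limit, 80% of the first screen's cutoff, at 20 µM in any replicate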
UDG A3A counter: E. coli UDG inhibitors, confirmation, counter-screen for APOBEC3A inhibitor project, biochemical, single concentration, fluorescence, FAM/TAMRA oligo; shares compounds with A3A deaminase; UDG counterscreen, FAM/TAMRA uracil oligo fluorescence; inhibition, % at 20 µM; 1,000 tested, under 10 active; AID 504714, 2011; call rule not given here
A number is an active result. Only some compounds are listed: those with a hit (about 2% of all), similar ones and a draw of the others.

How did O=C(CCNC(=O)c1ccc([N+](=O)[O-])cc1)Nc1nccs1 do in these assays?
A3A deaminase: 46.7; NALP1 yeast inh: inactive; Fh CTSL1 inh: inactive; A3G deaminase: inactive; HGIII-sPLA2 inh: inactive; A3A conf: inactive

Results for CC(=O)OCCCn1c(C)[n+](C)c2cc(Cl)c(Cl)cc21 ?
A3A deaminase: 87.0; NALP1 yeast inh: inactive; Fh CTSL1 inh: inactive; A3G deaminase: inactive; HGIII-sPLA2 inh: inactive; A3A conf: 72.9; UDG A3A counter: inactive

Results for COc1cc(C(=O)NCc2ccco2)cc(OC)c1OC ?
A3A deaminase: inactive; NALP1 yeast inh: inactive; Fh CTSL1 inh: inactive; A3G deaminase: inactive; HGIII-sPLA2 inh: inactive

How did Cc1cc(Cl)c(OCCOCCN2CCN(C)CC2)c(Br)c1 do in these assays?
A3A deaminase: inactive; NALP1 yeast inh: inactive; Fh CTSL1 inh: inactive; A3G deaminase: inactive; HGIII-sPLA2 inh: inactive

What do the screens show for `CCn1c(C)[n+](CCOC(C)=O)c2cc(Cl)c(Cl)cc21`?
A3A deaminase: 63.0; NALP1 yeast inh: inactive; Fh CTSL1 inh: inactive; A3G deaminase: inactive; HGIII-sPLA2 inh: inactive; A3A conf: 78.2; UDG A3A counter: inactive

Results for O=C(O)c1cccc(-c2ccc(/C=C3/SC(=Nc4ccccc4)N(Cc4cccnc4)C3=O)o2)c1 ?
A3A deaminase: 51.9; NALP1 yeast inh: inactive; A3G deaminase: inactive; HGIII-sPLA2 inh: inactive; A3A conf: 32.6; UDG A3A counter: inactive

Results for Cc1cccc(C(=O)N[C@@H]2CC[C@@]34CCCN3C(=O)CCC[C@H]4[C@H]2C)c1 ?
HGIII-sPLA2 inh: inactive

Results for COC(=O)[C@]12C[C@H](CC(=O)NCCc3ccccc3OC)C(=O)N(CCc3ccc(OC)c(OC)c3)C1=C[C@H](COCc1ccccc1)O[C@@H]2C ?
HGIII-sPLA2 inh: inactive

How did CCCCCCCCNS(=O)(=O)CC1NCc2cc(F)ccc21 (stereo not given) do in these assays?
HGIII-sPLA2 inh: inactive

What do the screens show for `CC(C)n1c(SCC(=O)Nc2nncs2)nnc1-c1ccco1`?
A3A deaminase: 66.2; NALP1 yeast inh: inactive; Fh CTSL1 inh: inactive; A3G deaminase: inactive; A3A conf: 53.0; UDG A3A counter: inactive

How did COC(=O)Cn1c2[n+](c3ccccc31)CC(O)CS2 (stereo not given) do in these assays?
A3A deaminase: inactive; NALP1 yeast inh: inactive; Fh CTSL1 inh: inactive; A3G deaminase: inactive; HGIII-sPLA2 inh: inactive

What do the screens show for `COC(=O)C1CN(Cc2cn(Cc3ccc(Cl)cc3)nn2)CCS(=O)(=O)N1Cc1ccccc1` (stereo not given)?
HGIII-sPLA2 inh: inactive

Results for COc1cc(/C=N/NC(=O)c2c(-c3c(Cl)cccc3Cl)noc2C)ccc1OCC(N)=O ?
A3A deaminase: inactive; NALP1 yeast inh: inactive; A3G deaminase: inactive; HGIII-sPLA2 inh: inactive

How did Cc1ccc(-n2c(Cc3cccs3)nnc2SCC(=O)Nc2cccc3ccccc23)cc1 do in these assays?
HGIII-sPLA2 inh: inactive

What do the screens show for `N#CCC(=O)N/N=C/c1cn(Cc2ccccc2C#N)c2ccccc12`?
A3A deaminase: 56.3; NALP1 yeast inh: inactive; Fh CTSL1 inh: inactive; A3G deaminase: inactive; HGIII-sPLA2 inh: inactive; A3A conf: 71.9; UDG A3A counter: inactive

How did CCOc1ccc(N(CC(=O)N/N=C/c2ccc(OC(C)C)cc2)S(C)(=O)=O)cc1 do in these assays?
A3A deaminase: 51.7; NALP1 yeast inh: inactive; Fh CTSL1 inh: inactive; A3G deaminase: inactive; HGIII-sPLA2 inh: inactive; A3A conf: inactive

How did CCCNC(=O)c1c(O)c2cccc3c2n(c1=O)CCC3 do in these assays?
NALP1 yeast inh: inactive; HGIII-sPLA2 inh: inactive

How did CCN(c1ccccc1)S(=O)(=O)c1cc(C(=O)OC(C)C(=O)Nc2ccc3c(c2)OCCO3)ccc1C (stereo not given) do in these assays?
A3A deaminase: 50.2; NALP1 yeast inh: inactive; Fh CTSL1 inh: inactive; A3G deaminase: inactive; HGIII-sPLA2 inh: inactive; A3A conf: 36.6; UDG A3A counter: inactive

What do the screens show for `CCC(=O)Oc1ccc(C(=O)Nc2cccc(C(=O)c3ccccc3)c2)cc1`?
A3A deaminase: 44.6; NALP1 yeast inh: inactive; Fh CTSL1 inh: inactive; A3G deaminase: inactive; HGIII-sPLA2 inh: inactive; A3A conf: inactive; UDG A3A counter: inactive

What do the screens show for `O=C(NCc1ccccc1)[C@H]1CCCN1C(=O)[C@H]1CCCN1C(=O)c1ccccc1`?
HGIII-sPLA2 inh: inactive

How did CCN1C(=NCc2cc(OC)c(OC)c(OC)c2)N[C@@H](c2ccccc2)C(C(=O)OC)=C1C do in these assays?
A3A deaminase: 44.5; A3G deaminase: inactive; A3A conf: 67.7; UDG A3A counter: inactive

How did S=C(NCc1ccc(Cl)cc1)OC1CCC12CCC(c1ccccc1)CC2 (stereo not given) do in these assays?
HGIII-sPLA2 inh: inactive

What do the screens show for `N#Cc1ccc(NC(=S)Nc2ccccc2)cc1`?
A3A deaminase: 44.0; NALP1 yeast inh: inactive; Fh CTSL1 inh: inactive; A3G deaminase: inactive; HGIII-sPLA2 inh: inactive; A3A conf: inactive; UDG A3A counter: inactive

Results for CN1Cc2nnn(Cc3ccccc3)c2-c2cc(N3CCCC3)ccc2S1(=O)=O ?
HGIII-sPLA2 inh: inactive

Results for NS(=O)(=O)c1ccc(-c2ccc(/C=N/NC(=O)c3ccc([N+](=O)[O-])cc3)o2)cc1 ?
A3A deaminase: inactive; NALP1 yeast inh: inactive; Fh CTSL1 inh: inactive; A3G deaminase: inactive; HGIII-sPLA2 inh: inactive

How did CCOC(=O)Cn1c2[n+](c3ccccc31)CC(O)CS2 (stereo not given) do in these assays?
A3A deaminase: 69.3; NALP1 yeast inh: inactive; Fh CTSL1 inh: inactive; A3G deaminase: inactive; HGIII-sPLA2 inh: inactive; A3A conf: 85.6; UDG A3A counter: inactive

What do the screens show for `c1ccc(CCc2nn3c(Cn4nnc5ccccc54)nnc3s2)cc1`?
A3A deaminase: inactive; NALP1 yeast inh: inactive; Fh CTSL1 inh: inactive; A3G deaminase: inactive; HGIII-sPLA2 inh: inactive

Results for COC(=O)c1[nH]c2ccc(Cl)cc2c1NC(=O)CN1CCc2cc(OC)c(OC)cc2C1 ?
A3A deaminase: 41.2; NALP1 yeast inh: inactive; Fh CTSL1 inh: inactive; A3G deaminase: inactive; HGIII-sPLA2 inh: inactive; A3A conf: 60.5; UDG A3A counter: inactive

What do the screens show for `COC(=O)[C@]12C[C@H](CC(=O)N3CCCC3)C(=O)N(Cc3ccc(Cl)cc3Cl)C1=C[C@H](C(C)C)O[C@@H]2C1CC1`?
HGIII-sPLA2 inh: inactive

What do the screens show for `FC(F)(F)c1cc(CNC2CCC23CCCCC3)ccc1Cl` (stereo not given)?
HGIII-sPLA2 inh: inactive
